# Vif-A3F inh – inhibitors of Vif-A3F interaction; HeLa A3F-eYFP + Vif (tagged APOBEC3F with the HIV-1 protein that degrades it), YFP fluorescence increase; Potency, µM (titrated, usually from 46.1 µM), for inactives: at the top dose activity, negative = active; 390,000 tested, 0.2% active; also: % of control where 0% means no effect; nearly all actives have a fitted effect of over 65% in size
#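 HeLa cells stably expressing A3F-eYFP plus Vif, plated and incubated overnight at 37 deg C, then exposed to compounds overnight at 37 deg C. Blocked degradation read as raised yellow fluorescence (Ex 488/Em 500-530).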
# Epigenetic reg – epigenetic control regulation, reporter derepression. Potency, µM (top dose mostly 53.9 µM), for inactives: at the highest dose GFP activation, most hits filed as activators. AID 1865. murine LDR cells, GFP reporter derepression, 30 h. 280,000 tested, 0.2% active; also: % of control where 0% means no effect; nearly all actives have a fitted effect of over 60% in size
#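 Murine LDR cells bearing a silenced CMV-driven GFP reporter were exposed to compound for 30 h at 37 C. After PBS washes, GFP-positive cells (20-120 um objects) counted by laser-scanning microplate cytometry.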
# PINK1 modulator – modulators of PINK1 expression | PINK1 immunofluorescence, high-content cytometry, 24 h | Potency, µM (highest dose often 76.6 µM), without a hit: at the highest dose activation (PINK1 increase), most hits filed as activators | 410,000 tested, 0.2% active | AID 624263; active = well fitted activation curve with a large enough effect; inconclusive = small, poorly fitted or top-dose-only effect; cell line not stated here; also: % of control where 0% means no effect; nearly all actives have a fitted effect of over 65% in size
#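 Compound titrations (5 concentrations, 24 h) on a stable cell line; DMSO and CCCP controls. Endpoint: fixed-cell PINK1 immunofluorescence with mitochondrial, cell and nuclear markers, scanned by microplate cytometer.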
# Vif-APOBEC3G blk – blocks the Vif interaction with human APOBEC3G; Q9HC16; HeLa A3G-eYFP + Vif (tagged APOBEC3G with the HIV-1 protein that degrades it), YFP fluorescence, overnight; Potency, µM (titrated, usually from 46.1 µM), for inactives: at the highest dose activity, negative = active, actives largely listed as inhibitors; 410,000 tested, 0.076% active; AID 602310; also: % is scaled to controls: 0 for no effect and ±100 for the full control effect; nearly all actives have a fitted effect of over 60% in size
# Target sequence (Q9HC16 whole entry, looked up): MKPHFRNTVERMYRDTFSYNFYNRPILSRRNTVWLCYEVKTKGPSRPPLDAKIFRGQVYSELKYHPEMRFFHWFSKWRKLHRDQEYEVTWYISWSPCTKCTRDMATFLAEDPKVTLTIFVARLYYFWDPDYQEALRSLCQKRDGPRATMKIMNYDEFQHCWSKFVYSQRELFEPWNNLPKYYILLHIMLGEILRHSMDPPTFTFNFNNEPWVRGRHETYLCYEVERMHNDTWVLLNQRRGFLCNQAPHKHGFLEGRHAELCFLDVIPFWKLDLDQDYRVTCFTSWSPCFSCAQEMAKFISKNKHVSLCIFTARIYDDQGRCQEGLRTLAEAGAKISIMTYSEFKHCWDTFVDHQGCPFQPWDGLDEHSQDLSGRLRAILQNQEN
#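 Read-out is eYFP fluorescence (Ex 488/Em 500-530) from Vif-expressing HeLa A3G-eYFP cells; more signal means A3G escaped Vif-mediated degradation. Cells plated overnight, compound pinned in, incubated overnight at 37 deg C.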
# Numbers without * were called inactive; ? = inconclusive; · = no result given; [ ] = dose if it differs, or a comment. Sampled rows, rich in hits. Any-hit rate of the full collection: about 0.52%. Unless noted, calls follow the shape of the dose curve; as a rule, active = well fitted curve in the direction sought with a large enough effect; inconclusive = small, poorly fitted or top-dose-only effect, or another doubt; inactive = no such curve, though single readings can be large; an effect the other way counts as inactive or inconclusive. Potency is read from the fitted curve at half-maximal effect.
SMILES,Vif-A3F inh,Epigenetic reg,PINK1 modulator,Vif-APOBEC3G blk
COc1ccccc1C1CC(c2ccccc2)=NN1S(=O)(=O)c1ccccc1 (stereo unspecified),2%,2%,0%,-5%
Cc1nc(SCC(=O)c2cc3ccccc3oc2=O)c(C#N)c(-c2cccs2)c1C(=O)Nc1ccccc1,-15%,0%,40µM*,2%
COc1ccc(NCc2cc3cc4c(cc3n(CC(=O)Nc3ccc(C)cc3C)c2=O)OCO4)cc1,-1%,1%,-1%,1%
COc1ccc2nc(/C(C#N)=C\c3ccc(Oc4ccc([N+](=O)[O-])cn4)cc3)[nH]c2c1,?,10%,11µM*,-19%
O=c1[nH]c2ccccc2n2c(C(F)(F)F)nnc12,10µM*,·,7%,-26%
Cc1csc(NC(=O)c2ccccc2O)n1,-3%,-1%,6%,-3%
O=C(N/N=C/c1ccccn1)c1sc2ccccc2c1Cl,-7%,?,-2%,-6%
Cc1ccccc1Cn1c(=N)n(CC(=O)c2ccc([N+](=O)[O-])cc2)c2ccccc21,28µM*,17%,8%,-28%
Cc1ccccc1C(=O)N1CCc2c(cnc(C)c2CNC(=O)c2ccc3c(c2)OCO3)C1,·,·,1%,·
N#C/C(=C/c1ccc(Sc2nc3ccccc3[nH]2)o1)c1cccc(Br)c1,1%,-10%,18µM*,-5%
C=CCc1cccc2cc(-c3nc4ccc(C)cc4[nH]3)c(=O)oc12,·,4µM*,-1%,-3%
COc1c(OC(C)=O)ccc(/C=C/c2ccc3ccccc3n2)c1[N+](=O)[O-],-7%,0%,10µM*,0%
CC(=O)Nc1cc(-c2nc3ccccc3s2)ccc1C,·,-2%,2%,·
COc1ccccc1N1CCN(c2nc(CNC(=O)C3CCOC(C)(C)C3)nc3ccccc23)CC1 (stereo unspecified),·,·,3%,·
O=C(NNc1ncnc2sccc12)c1ccc(Cl)cc1,4%,-1%,-1%,-1%
O=C1N=C(N2CCOCC2)S/C1=C/c1ccc(-c2ccccc2Cl)o1,5%,-1%,2%,2%
COc1ccc(C(C(=O)NC2CCCC2)N(C(=O)c2snc(-c3ccc(F)cc3)c2N)c2ccc(F)cc2)cc1 (stereo unspecified),5%,0%,16µM*,-5%
CCC(=O)N/C(N)=N/c1nc(C)c2cc(OC)ccc2n1,0%,-1%,3.5µM*,0%
COc1cc(=O)n2c(c1C(=O)N(C)Cc1cscn1)CCN(Cc1c(C)[nH]c3ccccc13)CC2,·,·,1%,·
CCC1(C2CCN(C(=O)c3ccc(C)c(C)c3)CC2)NC(=O)N(CCc2scnc2C)C1=O (stereo unspecified),·,·,0%,·
Cc1c(Cc2ccccc2)sc(/N=C/c2ccc3ccccc3c2)c1C(N)=O,-20%,9%,18%,?
CCCCN1C(=O)/C(=C2/Sc3ccccc3N2C)S/C1=N\c1ncn[nH]1,22µM*,3%,8%,-9%
CC(C)c1c(C(=O)N(C)Cc2cccc3ncccc23)cnn1-c1nccc(-c2ccco2)n1,·,·,0%,·
COc1cc(-c2ccc(Cl)cn2)cc2c1OCCN(C(=O)c1ccccc1-n1cccn1)C2,·,·,2%,·
S=C(NNc1ccnc2cc(Cl)ccc12)Nc1ccc(Cl)cc1Cl,?,0%,8.9µM*,-6%
SMILES,Vif-A3F inh,Epigenetic reg,PINK1 modulator,Vif-APOBEC3G blk
C/C(=N/N=C(\C)c1ccccc1O)c1ccccc1O,18µM*,·,32µM*,-2%
CCC(=NN=C(CC)c1ccccc1O)c1ccccc1O,0%,·,11%,-1%
O=C(N/N=C/c1ccc([N+](=O)[O-])o1)c1sc2ccccc2c1Cl,8.9µM*,2%,13%,?
O=C(NCc1ccccc1Cl)c1ccc2c(c1)NC(=O)C(CS(=O)(=O)Cc1ccc(Cl)cc1)N2 (stereo unspecified),-4%,?,2%,-6%
Cc1ccc2nc(SCC(=O)NCC3Cc4cc(-c5ncccc5C)ccc4O3)[nH]c2c1 (stereo unspecified),·,·,1%,·
Cc1ccc(-n2cc(C(=O)c3cc(Cl)ccc3O)cc(C#N)c2=O)cc1,-24%,-1%,18µM*,-22%
NC(=S)N/N=C\c1ccccc1OCc1ccccc1,8%,-1%,1%,-17%
COc1ccc(COc2ccsc2C(=O)Nc2ccc(Cl)c(Cl)c2)cc1,-3%,-1%,10µM*,-7%
CCOc1ccc(CN2CCOc3ccc(C(O)c4cccnc4)cc3C2)cc1 (stereo unspecified),·,·,0%,·
CCOc1cc(S(=O)(=O)NCc2ccc(OC)cc2)c(OCC)cc1-n1cnnn1,1%,2%,5.6µM*,?
CCN1CCCC1CNCc1cc2c(OC)c(OC)c(OC)cc2nc1N(C)C (stereo unspecified),·,·,0%,·
CCN(CC)c1ccc2c(Cl)c(Br)c(=O)oc2c1,?,11µM*,-2%,?
CCCCCCN1C=CC(=C/C=C(\C#N)C(=O)OCC)C=C1,?,10µM*,13µM*,4%
COC(=O)c1cn([C@@H]2C[C@@H](C(=O)Nc3cccc(SC)c3)N(C3CCCCCC3)C2)nn1,·,·,1%,·
COc1ccc2c(c1)CCc1cnc(-n3ncc(C(=O)N4CCN(CCO)CC4)c3C3CC3)nc1-2,·,·,0%,·
CCCCn1c(N)c(N(CCC(C)C)C(=O)Cc2ccc(S(=O)(=O)N3CCOCC3)s2)c(=O)[nH]c1=O,4%,·,-1%,0%
Cc1c(Cc2ccccc2)sc(/N=C/c2c(O)ccc3ccccc23)c1C(N)=O,8.9µM*,13%,?,-28%
COc1ccc(NC(=O)c2cc3cc(OC)ccc3oc2=O)cc1,-2%,·,25µM*,-5%
O=C1S/C(=C\c2ccc(N3CCOCC3)o2)C(=O)N1Cc1c(F)cccc1Cl,?,8.9µM*,?,?
COc1ccc(N/C=C/C(=O)c2ccccc2)cc1,-18%,·,2%,-5%
CC(=O)c1cccc(NC(=S)N2c3ccccc3CC2C)c1 (stereo unspecified),5%,-1%,2%,8.9µM*
COc1ccc(C2NN=C(c3c[nH]c4ccccc34)C2O)cc1 (stereo unspecified),22µM*,·,3%,?
NNc1nnc2c3cc(F)ccc3n(Cc3ccccc3)c2n1,6%,1%,32µM*,-3%
Nc1c(C(=O)c2ccccc2)sc(Nc2ccc(Cl)c(Cl)c2)c1C(=O)Nc1ccccc1,-13%,0%,16µM*,-2%
O=C(O)c1ccccc1/C=N/Nc1ccc(S(=O)(=O)N2CCOCC2)cc1[N+](=O)[O-],0%,1%,-2%,6.3µM*
Cc1cccc2cc3c(N)c(C(=O)Nc4ccc(N5CCOCC5)cc4)sc3nc12,?,?,·,13µM*
COc1cc(-c2cc(C)c3cccc(OC)c3n2)cc2c1OCCN(C(=O)CCn1ccc(C)n1)C2,·,·,0%,·
CC1(C)CC(=O)C(C=Nc2cc(C(=O)c3ccccc3)ccc2N)=C(O)C1,28µM*,8%,3%,-23%
Cn1c(-c2ccncc2)nc2cc(C(=O)N[C@H]3CCCCNC3=O)cc(NC(=O)C3CCC3)c21,·,·,0%,·
